Measurements reported in PubChem BioAssay.
Activity calls are given as the source filed them. Unless noted, no rule for the calls is given here.

Tests used:
[1] = system: XIP peptide (Xip251-270) binding; experiment: XIP fragment 251-270 binding compounds – biochemical, small-molecule microarray, fluorescence 635/667 nm, 0.1 µg/mL protein, primary screen (AID 1182); conditions: fluorescent protein binding, 635 nm, higher = more signal, called active from +8 up or from −8 down
XIP peptide (Xip251-270) = experiment: compounds binding XIP fragment 251-270 – biochemical, small-molecule microarray, fluorescence 635/667 nm, 0.5 µg/mL protein, primary screen (AID 1183); conditions: fluorescence 635 nm, higher = more signal
[2] = blood-stage malaria parasite viability loss – strain 3D7, DAPI fluorescence, 100 nL, primary screen (AID 1184);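 also: parasites grown inside human red blood cells in medium with human serum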; conditions: P. falciparum 3D7 growth, 3 d, higher = more signal
[3] = target: Homeobox protein Hox-A13 (Mus musculus) (UniProt Q62424); experiment: disruptors of Hoxa13 oligonucleotide interaction – biochemical, fluorescence polarization, labeled oligonucleotide, primary screen (AID 1185); conditions: Hoxa13:DNA binding, 15 min, higher = more signal, called active from +8 up or from −8 down
[4] = blockers of DNA damage checkpoint Chk1 activation – imaging, HeLa, hydroxyurea, phospho-Chk1 antibody, percent positive cells, primary screen (AID 1186); conditions: hydroxyurea-induced phospho-Chk1 immunofluorescence imaging, higher = more signal
[5] = blockers of DNA damage checkpoint Chk1 activation – imaging, HeLa, hydroxyurea, phospho-Chk1 nuclear intensity, primary screen (AID 1187); conditions: hydroxyurea-induced phospho-Chk1 immunofluorescence imaging, higher = more signal

Chain of Homeobox protein Hox-A13 (Mus musculus) (Q62424 whole entry, looked up): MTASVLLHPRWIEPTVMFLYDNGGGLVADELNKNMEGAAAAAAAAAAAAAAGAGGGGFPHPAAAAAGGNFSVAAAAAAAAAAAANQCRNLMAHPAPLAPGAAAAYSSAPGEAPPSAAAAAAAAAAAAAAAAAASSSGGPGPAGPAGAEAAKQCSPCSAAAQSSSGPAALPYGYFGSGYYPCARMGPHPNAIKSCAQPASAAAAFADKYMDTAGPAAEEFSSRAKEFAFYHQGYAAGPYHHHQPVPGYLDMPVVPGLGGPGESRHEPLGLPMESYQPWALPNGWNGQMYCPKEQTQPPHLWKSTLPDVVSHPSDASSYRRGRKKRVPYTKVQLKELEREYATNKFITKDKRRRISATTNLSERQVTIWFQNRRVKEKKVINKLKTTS

| SMILES | composite z-score [1] | composite z-score (XIP peptide (Xip251-270)) | z-score [2] | z-score [3] | z-score [4] | z-score [5] |
| --- | --- | --- | --- | --- | --- | --- |
| CC(C)NC(=O)[C@@H]1c2ccccc2C(=O)N(C2Cc3ccccc3C2)[C@H]1c1ccc(CO)cc1 | 0.536 (inactive) | 0.787 | -0.826 | -1.94 (inactive) | -0.24 (inactive) | 0.0987 (inactive) |
| COc1cc(NN2C(C(O)c3ccco3)C=CC3C(=O)N(c4ccccc4)C(=O)C32)cc(OC)c1OC (stereo not drawn) | 0.318 (inactive) | 0.737 | -0.372 | -3.83 (inactive) | 0.153 (inactive) | -0.416 (inactive) |
| CC(CO)N1C(=O)[C@@H]2C3C(=O)OCCC/C=C\[C@H]3OC23C=CCN(C(C)(C)C)C(=O)[C@@H]13 (stereo partly drawn) | 0.453 (inactive) | -0.0516 | 0.67 | -4.72 (inactive) | -0.423 (inactive) | -1.21 (inactive) |
| COC(=O)[C@@]1(Cc2ccc(F)cc2)[C@H]2c3cc(C(=O)N(C)C)n(Cc4ccc(Cl)c(C(F)(F)F)c4)c3C[C@H]2CN1C(=O)c1ccccc1 | -0.512 (inactive) | 0.503 | -1.6 | -2.75 (inactive) | 1.09 (inactive) | 0.528 (inactive) |
| CCOC(=O)C[C@H]1[C@H](OC(=O)c2ccc(C(=O)c3ccccc3)cc2)[C@@H](NC(=O)c2ccccc2)c2cc(OCCCO)ccc2N1C(=O)c1ccc2ccccc2n1 | 0.0933 (inactive) | 0.0113 | -1.43 | -3.02 (inactive) | 0.193 (inactive) | -0.363 (inactive) |
| COc1cc(COC(C)=O)ccc1OC(C)=O | -0.603 (inactive) | 0.213 | 0.287 | 0.579 (inactive) | -1.08 (inactive) | -1.53 (inactive) |
| O=C1c2ccccc2[C@](Cc2ccccc2I)(C(=O)NCCN2CCOCC2)[C@H](c2ccc(CO)cc2)N1Cc1ccccc1Cl | 1.08 (inactive) | 0.862 | -1.47 | -4.29 (inactive) | -0.206 (inactive) | -0.183 (inactive) |
| [N-]=[N+]=Nc1ccccc1[C@H]1OC(c2ccc(OCCCO)cc2)=N[C@@]1(CCS(=O)(=O)c1ccccc1)C(N)=O | 1.21 (inactive) | 0.941 | -1.42 | -4.72 (inactive) | -0.23 (inactive) | 0.052 (inactive) |
| O=C1C[C@]2(c3ccc([N+](=O)[O-])cc3)C(=O)N(CC(F)(F)F)c3cc(CO)ccc3[C@H]2N1C1CCCCC1 | -0.0975 (inactive) | 0.0582 | -0.762 | -1.39 (inactive) | -0.219 (inactive) | -0.125 (inactive) |
| CCCCC(CC)C(O)C1C=CC2C(=O)N(Cc3ccccc3)C(=O)C2N1n1cnnc1 (stereo not drawn) | 0.0978 (inactive) | 0.671 | -0.465 | -3.42 (inactive) | 0.419 (inactive) | -0.454 (inactive) |
| COCCOC(=O)N1C(=O)[C@@]2(c3ccccc31)[C@H](c1ccccc1OCCO)N1[C@H](c3ccccc3)[C@H](c3ccccc3)OC(=O)[C@H]1[C@@H]2C(=O)N1CCN(c2ncccn2)CC1 | 1.04 (inactive) | 0.799 | -2.2 | -1.99 (inactive) | 0.0172 (inactive) | 0.0629 (inactive) |
| C[C@H]1C2[C@H](Cc3ccccc3)NC(=O)[C@]23C(=O)N[C@H](Cc2ccccc2)C(=O)N2CCC[C@H]2C(=O)NC/C=C\C/C=C/C3[C@@H]2O[C@]12C (stereo partly drawn) | 0.297 (inactive) | 0.192 | -0.227 | -6.27 (inactive) | -0.291 (inactive) | -0.104 (inactive) |
| COC(=O)[C@H](Cc1ccccc1)N[C@@H](/C=C/C1CC1)[C@H](O)Cc1ccccc1 | -0.207 (inactive) | -0.432 | -0.986 | -5.71 (inactive) | -0.157 (inactive) | -0.295 (inactive) |
